Measured values from PubChem BioAssay (NCATS).
Records with an inconclusive call do not appear. Calls of active or inactive are those of the source. Unless noted, the call rests on the fitted dose curve; in most records, active means well fitted curve in the direction sought with a large enough effect; inconclusive means small, poorly fitted or top-dose-only effect, or another doubt; inactive means no such curve, though single readings can be large; an effect the other way counts as inactive or inconclusive.

Experiments:
[1] = qHTS Validation Assay to Find Inhibitors of Chronic Active B-Cell Receptor Signaling (AID 485345; active means well fitted curve in the direction sought with a large enough effect in the main read-out, with a control signal flat, not every such curve was filed as active;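 further: 0% = untreated basal cells and 100% = 10 µM MG-132 proteasome inhibitor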)
Outline: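 TMD8 ABC-DLBCL cells with dox-inducible green luciferase–IκBα fusion and red native luciferase; compounds 46 uM–3 nM, 4 h at 37C with doxycycline in 0.5% FBS IMDM. Green/red ratio normalized to basal and 10 uM MG-132.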

[2] = target: Beta-2 adrenergic receptor (Homo sapiens) (UniProt P07550); assay: qHTS validation assay of beta-arrestin-biased ligands of beta2-adrenergic receptor (AID 485366); further: 0% is about no effect
Outline: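 Arrestin-recruitment (Tango) reporter: ligand-bound beta2-AR recruits beta-arrestin, releasing tTA, which upregulates luciferase. Titrations of up to 46 microM incubated 18 hr at 37 degrees C before luminescent readout.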

[3] = Quantitative high throughput screen for delayed death inhibitors of the malarial parasite plastid, 48 hour incubation (AID 488752); further: on the % scale 0 is the no-effect control and ±100 the full control effect; nearly all actives have a fitted effect of over 65% in size
Outline: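 One parasite generation (48 h, 37 C, 5% CO2) of luciferase-reporter P. falciparum in erythrocytes is run with test compound; decreased luminescence indicates inhibited growth.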

[4] = target: Thioredoxin reductase 1, cytoplasmic (Rattus norvegicus) (UniProt O89049); assay: qHTS Assay for Substrates of Mammalian Selenoprotein Thioredoxin Reductase 1 (TrxR1) (AID 488772);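 further: NADPH fluorescence in the first read after selenite addition and not the 8 min delta; series mostly up to about 57 µM; 0% is about no effect; a drop in NADPH fluorescence below the no-compound background marks a TrxR1 substrate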
Outline: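 Quantitative HTS in Tris-HCl buffer at pH 7.5 with EDTA and Tween-20, using rat TrxR1, 400 uM NADPH and 400 uM selenite (final). A fall in initial NADPH fluorescence relative to background marked substrate behaviour.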

[5] = target: Thioredoxin reductase 1, cytoplasmic (Rattus norvegicus) (UniProt O89049); assay: qHTS Assay for Inhibitors of Mammalian Selenoprotein Thioredoxin Reductase 1 (TrxR1) (AID 488773); details: Potency: inhibition;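 further: drop in NADPH fluorescence over an 8 min run after selenite addition; series mostly up to about 57 µM; on the % scale 0 is the no-effect control and ±100 the full control effect; nearly all actives have a fitted effect of over 40% in size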
Outline: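 Steps: enzyme (90 nM) plus NADPH (400 uM final), 5 min at ~22 deg C; compound added, 15 min; selenite (400 uM final) added; fluorescence followed for 8 min. Concentration-response curves derived from the normalized delta values.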

[6] = target: Flap endonuclease 1 (Homo sapiens) (UniProt P39748); assay: qHTS Validation Assay for the Inhibitors of Human Flap endonuclease 1 (FEN1) (AID 488816); further: on the % scale 0 is the no-effect control and ±100 the full control effect
Outline: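 FEN1, dispensed as a 10 nM reagent, was preincubated with pin-transferred compounds for 15 min at room temperature before substrate was added (50 nM final). Plates were read at 0 and 15 min, and a four-parameter Hill equation was fitted to the concentration-response data.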

[7] = target: M-phase phosphoprotein 8 (Homo sapiens) (UniProt Q99549); assay: qHTS Validation Assay for Inhibitors for MPP8 Chromodomain Interactions with Methylated Histone Tails (AID 488949); further: top concentration of the series differs between compounds; on the % scale 0 is the no-effect control and ±100 the full control effect; nearly all actives have a fitted effect of over 55% in size
Outline: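 MPP8 (50 nM) was pre-bound to 50 nM biotinylated H3(1-18)K9me3 peptide in PBS pH 7.4 with 0.01% Tween-20. Compounds were then added for 30 min at room temperature, and complex disruption was read by AlphaScreen with streptavidin donor and nickel-chelate acceptor beads.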

[8] = target: Chromobox protein homolog 1 (Homo sapiens) (UniProt P83916); assay: qHTS Validation Assay for Inhibitors of HP1-beta Chromodomain Interactions with Methylated Histone Tails (AID 488953);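 further: loss of AlphaScreen luminescence from HP1-beta binding biotinylated H3K9me3 peptide; series mostly up to about 110 µM; on the % scale 0 is the no-effect control and ±100 the full control effect; nearly all actives have a fitted effect of over 50% in size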
Outline: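 Measured as loss of AlphaScreen luminescence from streptavidin donor and nickel acceptor beads (10 ug/mL final) bridging HP1-beta and biotin-H3(1-18)K9me3, each 50 nM. Compounds met the preassembled complex for 30 min at RT.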

[9] = target: Transient receptor potential cation channel subfamily V member 1 (Homo sapiens) (UniProt Q8NER1); assay: HTS Assay for Compounds that Act as Enhancers of the Vanilloid Receptor 1 (AID 488979); further: 0% is about no effect
Outline: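 TRPV1-expressing cells loaded with Fluo-8 calcium dye; compounds added and calcium influx read kinetically for 3 min (agonist phase), then capsaicin at EC20 added and read 2 min more for enhancement. Fluorescence ex 480/em 520 nm.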

[10] = target: Thyrotropin receptor (Homo sapiens) (UniProt P16473); assay: qHTS Assay for Antagonists of the Thyroid Stimulating Hormone Receptor (AID 488980); further: series mostly up to about 58 µM; 0% is about no effect
Outline: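 TSHR-transfected HEK293 cells (2000/well) in HEPES-buffered HBSS with 70 uM RO 20-1724 were stimulated with 4 nM TSH (EC80, final) in the presence of compound. cAMP was measured by HTRF competition after lysis and 30 min at RT.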

[11] = target: D(1A) dopamine receptor (Homo sapiens) (UniProt P21728); assay: HTS Assay for Allosteric Agonists of the Human D1 Dopamine Receptor: Primary Screen for Agonists (AID 488981); further: 0% is about no effect
Outline: (§1)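 Tetracycline-induced HEK293 T-REx cells force-coupled to calcium signalling were incubated overnight at 30 C and dye-loaded at room temperature. Calcium flux over 180 s after compound addition flagged agonists; a further 180 s read after EC20 dopamine flagged potentiators.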

[12] = target: D(1A) dopamine receptor (Homo sapiens) (UniProt P21728); assay: HTS Assay for Allosteric Agonists of the Human D1 Dopamine Receptor: Primary Screen for Potentiators (AID 488982); further: 0% is about no effect
Outline: as §1

[13] = target: D(1A) dopamine receptor (Homo sapiens) (UniProt P21728); assay: HTS Assay for Allosteric Agonists of the Human D1 Dopamine Receptor: Primary Screen for Antagonists (AID 488983);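 further: calcium flux response to an EC80 dopamine challenge measured with no-wash dye; on the % scale 0 is the no-effect control and ±100 the full control effect; nearly all actives have a fitted effect of over 65% in size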
Outline: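 Screening of inducible HEK293 T-REx D1 cells: compound first, EC80 dopamine 180 s later, each phase read kinetically for calcium over 180 s.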

[14] = Validation screen for small molecules that induce genotoxicity in human embryonic kidney (HEK293T) cells expressing luciferase-tagged ELG1 (AID 493106); further: 0% is about no effect
Outline: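 Reporter-gene quantitative HTS in HEK293T cells carrying luciferase-tagged ELG1, whose level climbs under genotoxic stress. Compound exposure lasts 16 hr at 37 °C before luciferase detection.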

[15] = target: ATPase family AAA domain-containing protein 5 (Homo sapiens) (UniProt Q96QE3); assay: Validation screen for small molecules that inhibit ELG1-dependent DNA repair in human embryonic kidney (HEK293T) cells expressing luciferase-tagged ELG1 (AID 493107);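 further: cells co-treated with the DNA-damaging agent 5-fluorouridine alongside compound; series mostly up to about 46 µM; on the % scale 0 is the no-effect control and ±100 the full control effect; inhibitors lower the ELG1-luciferase luminescence signal; nearly all actives have a fitted effect of over 70% in size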
Outline: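 Quantitative HTS in HEK293T cells carrying luciferase-tagged ELG1, stimulated with 5-fluorouridine alongside compound for 16 hr. Loss of luciferase signal marks inhibition of ELG1 response.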

[16] = target: Thyrotropin-releasing hormone receptor (Homo sapiens) (UniProt P34981); assay: qHTS for Small Molecule Agonists and Allosteric Enhancers of Human TRH Receptor: Validation Screen for Agonists (AID 493127;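 active means calcium activation more than 3 SD above the typical response in the agonist read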;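 further: intracellular calcium rise by fluo-8 fluorescence before TRH EC20 addition; 0% is about no effect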); details: TRH receptor agonist cell assay; at 2 µM; stronger effect = higher value
Outline: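 Gq-coupled calcium mobilization in TRHR cells after compound addition, monitored kinetically with fluo-8 dye on an FDSS reader.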

[17] = Nrf2 qHTS screen for inhibitors: Validation (AID 493153; active means well fitted inhibition curve with a large enough effect in the main read-out, with a control signal flat, not every such curve was filed as active); details: Potency: luciferase luminescence; viability change: measured here: cytotoxicity max response
Outline: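 Dose-response validation uses reporter A549 cells with firefly luciferase under an antioxidant response element. Compounds stay on cells 18-24 h at 37°C, and luminescence indicates Nrf2-driven transcription.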

Sequence of D(1A) dopamine receptor (Homo sapiens) (P21728 whole entry, looked up): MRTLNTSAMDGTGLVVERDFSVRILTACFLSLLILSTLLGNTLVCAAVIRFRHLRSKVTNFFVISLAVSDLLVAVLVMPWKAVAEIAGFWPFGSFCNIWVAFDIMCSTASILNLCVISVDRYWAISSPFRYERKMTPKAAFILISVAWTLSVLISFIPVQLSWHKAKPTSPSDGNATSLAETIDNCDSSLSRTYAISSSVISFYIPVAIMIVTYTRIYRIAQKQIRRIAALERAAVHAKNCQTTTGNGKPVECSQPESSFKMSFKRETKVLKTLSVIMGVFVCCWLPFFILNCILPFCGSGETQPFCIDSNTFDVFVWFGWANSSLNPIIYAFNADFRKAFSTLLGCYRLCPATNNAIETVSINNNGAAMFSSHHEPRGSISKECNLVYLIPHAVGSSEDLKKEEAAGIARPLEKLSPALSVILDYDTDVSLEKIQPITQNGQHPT
Sequence of M-phase phosphoprotein 8 (Homo sapiens) (Q99549 whole entry, looked up): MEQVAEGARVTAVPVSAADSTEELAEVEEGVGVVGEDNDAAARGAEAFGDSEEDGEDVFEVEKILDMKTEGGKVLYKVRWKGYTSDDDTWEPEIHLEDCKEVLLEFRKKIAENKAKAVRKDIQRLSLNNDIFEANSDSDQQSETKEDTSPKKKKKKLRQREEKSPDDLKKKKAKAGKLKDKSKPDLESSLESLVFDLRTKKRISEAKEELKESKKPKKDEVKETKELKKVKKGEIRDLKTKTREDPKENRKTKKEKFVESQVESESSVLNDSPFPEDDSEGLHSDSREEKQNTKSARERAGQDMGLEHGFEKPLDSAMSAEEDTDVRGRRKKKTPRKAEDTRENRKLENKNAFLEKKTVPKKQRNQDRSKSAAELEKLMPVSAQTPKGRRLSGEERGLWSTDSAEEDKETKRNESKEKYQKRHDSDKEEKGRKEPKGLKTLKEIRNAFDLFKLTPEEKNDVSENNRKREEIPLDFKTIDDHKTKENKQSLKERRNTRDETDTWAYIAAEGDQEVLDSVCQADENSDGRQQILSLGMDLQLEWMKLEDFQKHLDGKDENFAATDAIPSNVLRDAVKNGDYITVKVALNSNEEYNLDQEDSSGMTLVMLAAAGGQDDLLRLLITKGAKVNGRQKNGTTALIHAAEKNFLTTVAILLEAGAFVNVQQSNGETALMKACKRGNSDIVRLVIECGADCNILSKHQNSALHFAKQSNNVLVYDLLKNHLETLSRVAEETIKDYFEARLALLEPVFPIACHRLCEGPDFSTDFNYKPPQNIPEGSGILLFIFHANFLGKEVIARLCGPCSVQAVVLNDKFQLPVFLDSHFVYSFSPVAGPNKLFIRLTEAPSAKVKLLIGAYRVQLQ
Sequence of Thioredoxin reductase 1, cytoplasmic (Rattus norvegicus) (O89049 whole entry, looked up): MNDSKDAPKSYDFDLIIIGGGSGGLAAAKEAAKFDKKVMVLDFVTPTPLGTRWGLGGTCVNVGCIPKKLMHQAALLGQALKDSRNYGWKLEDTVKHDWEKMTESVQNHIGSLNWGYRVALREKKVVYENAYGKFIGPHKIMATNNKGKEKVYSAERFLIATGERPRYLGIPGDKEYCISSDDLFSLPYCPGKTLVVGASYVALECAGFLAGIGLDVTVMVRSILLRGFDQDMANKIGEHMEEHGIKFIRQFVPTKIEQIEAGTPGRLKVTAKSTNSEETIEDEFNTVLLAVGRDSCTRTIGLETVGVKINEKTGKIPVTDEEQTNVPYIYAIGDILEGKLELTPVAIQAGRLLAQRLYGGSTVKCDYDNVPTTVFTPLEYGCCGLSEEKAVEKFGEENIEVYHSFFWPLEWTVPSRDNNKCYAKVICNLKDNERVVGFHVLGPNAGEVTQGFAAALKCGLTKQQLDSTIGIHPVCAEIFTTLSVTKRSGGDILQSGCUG
Sequence of Thyrotropin-releasing hormone receptor (Homo sapiens) (P34981 whole entry, looked up): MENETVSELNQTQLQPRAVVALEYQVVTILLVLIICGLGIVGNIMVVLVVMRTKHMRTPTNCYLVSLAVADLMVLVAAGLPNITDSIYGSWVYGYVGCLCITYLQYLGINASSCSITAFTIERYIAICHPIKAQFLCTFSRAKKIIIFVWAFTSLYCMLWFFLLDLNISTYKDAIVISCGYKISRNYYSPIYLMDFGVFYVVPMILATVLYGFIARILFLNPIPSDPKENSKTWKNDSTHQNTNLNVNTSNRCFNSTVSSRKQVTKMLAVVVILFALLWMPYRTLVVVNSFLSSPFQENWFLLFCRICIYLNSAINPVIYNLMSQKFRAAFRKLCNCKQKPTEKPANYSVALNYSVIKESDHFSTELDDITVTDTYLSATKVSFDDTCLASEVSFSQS
Sequence of Flap endonuclease 1 (Homo sapiens) (P39748 whole entry, looked up): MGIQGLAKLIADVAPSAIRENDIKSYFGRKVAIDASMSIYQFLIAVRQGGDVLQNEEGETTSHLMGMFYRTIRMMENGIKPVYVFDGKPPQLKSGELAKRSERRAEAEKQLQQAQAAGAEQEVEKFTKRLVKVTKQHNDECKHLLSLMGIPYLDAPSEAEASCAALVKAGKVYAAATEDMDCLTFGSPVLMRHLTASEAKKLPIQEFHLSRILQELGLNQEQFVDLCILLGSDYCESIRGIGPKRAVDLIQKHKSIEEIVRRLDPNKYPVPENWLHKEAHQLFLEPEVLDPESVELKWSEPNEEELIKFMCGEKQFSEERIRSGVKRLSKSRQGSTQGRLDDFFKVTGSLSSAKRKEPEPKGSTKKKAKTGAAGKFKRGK
Sequence of Thyrotropin receptor (Homo sapiens) (P16473 whole entry, looked up): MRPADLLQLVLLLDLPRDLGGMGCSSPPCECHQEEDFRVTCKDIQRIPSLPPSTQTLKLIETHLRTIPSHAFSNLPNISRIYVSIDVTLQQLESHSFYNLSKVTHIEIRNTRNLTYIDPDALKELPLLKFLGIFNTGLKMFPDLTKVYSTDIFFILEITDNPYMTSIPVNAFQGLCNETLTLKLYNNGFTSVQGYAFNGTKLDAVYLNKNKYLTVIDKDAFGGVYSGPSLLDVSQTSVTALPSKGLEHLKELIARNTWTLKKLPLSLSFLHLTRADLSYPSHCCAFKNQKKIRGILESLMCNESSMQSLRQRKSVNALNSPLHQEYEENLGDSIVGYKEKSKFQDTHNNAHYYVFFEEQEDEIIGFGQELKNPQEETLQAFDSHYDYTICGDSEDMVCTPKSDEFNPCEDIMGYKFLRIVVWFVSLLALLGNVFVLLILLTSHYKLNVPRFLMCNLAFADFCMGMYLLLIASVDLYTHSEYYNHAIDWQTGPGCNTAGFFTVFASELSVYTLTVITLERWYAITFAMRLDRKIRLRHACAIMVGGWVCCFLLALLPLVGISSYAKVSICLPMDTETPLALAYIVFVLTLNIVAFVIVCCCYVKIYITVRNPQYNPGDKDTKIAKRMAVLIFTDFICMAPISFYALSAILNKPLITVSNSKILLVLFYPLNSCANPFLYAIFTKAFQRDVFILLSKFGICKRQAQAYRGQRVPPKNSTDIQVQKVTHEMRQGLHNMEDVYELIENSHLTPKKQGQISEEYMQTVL
Sequence of Transient receptor potential cation channel subfamily V member 1 (Homo sapiens) (Q8NER1 whole entry, looked up): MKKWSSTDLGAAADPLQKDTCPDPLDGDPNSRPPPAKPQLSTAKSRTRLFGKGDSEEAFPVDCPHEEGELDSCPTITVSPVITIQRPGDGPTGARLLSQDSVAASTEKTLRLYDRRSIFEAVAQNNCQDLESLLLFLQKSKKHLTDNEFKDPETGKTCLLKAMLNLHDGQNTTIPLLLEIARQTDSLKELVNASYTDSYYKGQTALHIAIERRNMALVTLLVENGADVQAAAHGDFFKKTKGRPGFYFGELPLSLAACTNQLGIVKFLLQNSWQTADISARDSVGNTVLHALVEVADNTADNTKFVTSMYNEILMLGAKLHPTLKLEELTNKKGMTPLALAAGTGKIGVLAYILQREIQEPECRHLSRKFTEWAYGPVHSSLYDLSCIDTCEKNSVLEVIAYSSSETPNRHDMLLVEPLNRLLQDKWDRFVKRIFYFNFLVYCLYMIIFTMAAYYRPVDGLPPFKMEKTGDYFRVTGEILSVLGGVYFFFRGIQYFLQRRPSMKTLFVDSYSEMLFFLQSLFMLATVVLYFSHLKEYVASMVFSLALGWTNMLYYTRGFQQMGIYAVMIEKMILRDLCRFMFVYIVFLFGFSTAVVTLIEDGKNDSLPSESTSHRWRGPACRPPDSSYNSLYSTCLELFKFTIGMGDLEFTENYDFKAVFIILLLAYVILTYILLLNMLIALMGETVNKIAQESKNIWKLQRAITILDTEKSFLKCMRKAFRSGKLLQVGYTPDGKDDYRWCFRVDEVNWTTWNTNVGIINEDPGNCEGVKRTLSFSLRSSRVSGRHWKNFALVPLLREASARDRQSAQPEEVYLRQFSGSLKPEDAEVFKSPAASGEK
Sequence of Beta-2 adrenergic receptor (Homo sapiens) (P07550 whole entry, looked up): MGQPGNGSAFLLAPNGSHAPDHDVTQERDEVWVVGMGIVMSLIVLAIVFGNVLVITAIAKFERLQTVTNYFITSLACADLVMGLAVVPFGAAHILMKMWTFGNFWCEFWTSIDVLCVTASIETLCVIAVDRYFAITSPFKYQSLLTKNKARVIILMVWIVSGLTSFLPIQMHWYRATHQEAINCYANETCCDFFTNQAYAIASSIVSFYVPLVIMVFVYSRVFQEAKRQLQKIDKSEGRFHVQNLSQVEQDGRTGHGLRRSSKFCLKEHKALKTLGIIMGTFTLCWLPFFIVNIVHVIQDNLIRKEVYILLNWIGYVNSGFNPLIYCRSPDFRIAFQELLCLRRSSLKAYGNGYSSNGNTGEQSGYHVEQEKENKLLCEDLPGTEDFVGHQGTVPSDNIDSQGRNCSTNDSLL
Sequence of Chromobox protein homolog 1 (Homo sapiens) (P83916 whole entry, looked up): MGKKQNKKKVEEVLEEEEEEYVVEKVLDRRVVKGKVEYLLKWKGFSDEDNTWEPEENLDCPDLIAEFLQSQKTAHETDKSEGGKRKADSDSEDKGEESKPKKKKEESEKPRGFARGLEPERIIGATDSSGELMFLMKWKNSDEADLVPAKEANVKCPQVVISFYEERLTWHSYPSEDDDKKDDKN

O=[N+]([O-])c1ccc(O[C@@H]2O[C@H](CO)[C@@H](O)[C@H](O)[C@H]2F)c([N+](=O)[O-])c1
inactive: outcome [1] | outcome [2] | Potency [3] | outcome [4] | Potency [5] | Potency [6] | Potency [7] | Potency [8] | outcome [9] | outcome [10] | outcome [11] | Potency [12] | outcome [13] | outcome [14] | Potency [15] | activation [16] 1.06% | Potency [17]
-9.61%: viability change [17]
